# Data reported in PubChem BioAssay.
# The source made the active and inactive calls.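 How the source made its calls, unless noted: active means GFP response above 150% of the DMSO level; inconclusive means fewer than 70 events counted for a yeast strain; inactive means the rest.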
# Assay: modulators of MEP2-GFP levels in yeast, confirmation, S. cerevisiae, flow cytometry GFP, cherry picks (AID 2272;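 active means GFP response above 150% of the DMSO control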;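 further: ratio of well signal to plate DMSO mean so 100% equals DMSO level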)
# Conditions: S. cerevisiae MEP2-GFP strain, 3 h, at 10 µM, active compounds read high
row,SMILES,GFP response vs DMSO
1,Nc1ccccc1SC(C[N+](=O)[O-])c1ccccc1 (configuration not stated),112% (inactive)
2,N/C(=N\OC(=O)c1ccccc1Cl)c1ccc(Cl)cc1,108% (inactive)
3,Cc1[nH][nH]c(=O)c1C(c1ccc(-c2ccc(Cl)cc2)o1)c1c(C)[nH][nH]c1=O,114% (inactive)
4,Cc1ccc(/C=C2/C(=O)ON=C2c2ccccc2)o1,129% (inactive)
5,C[n+]1ccc(/C=C/c2c[nH]c3ccccc23)cc1,187% (active)
6,Cc1cc(O)c(C(=O)/C=C/c2c(F)c(F)c(F)c(F)c2F)c(=O)o1,109% (inactive)
7,Cc1cc(O)ccc1NC(=O)c1ccccc1,102% (inactive)
8,CCOc1ccc(Nc2ccc(C(=O)O)cc2[N+](=O)[O-])cc1,101% (inactive)
9,O=C1C=CC(=O)N1c1cccc(-c2ccccc2)c1,109% (inactive)
10,Cc1cccc(C)c1NC(=O)C(Cl)C(=O)c1ccccc1 (configuration not stated),100% (inactive)
11,O=C(NC(=S)NNC(=O)c1cnccn1)c1ccc(F)cc1,104% (inactive)
12,CCCc1[nH]nc2c1C(c1ccccc1OC)C(C#N)=C(N)O2 (configuration not stated),120% (inactive)
13,CCCNC(=O)COC(=O)c1ccc(S(=O)(=O)N2CCCC2)cc1,98.8% (inactive)
14,CC(C)(C)C(=O)NC(=S)NNC(=O)c1ccc(-c2ccccc2)cc1,141% (inactive)
15,O=C1Oc2ccccc2C(=O)/C1=C/c1ccccc1O,105% (inactive)
16,O=C(Nc1ccccc1)c1nnsc1S(=O)(=O)c1ccc(Cl)cc1,144% (inactive)
17,CCCc1cc(NCc2ccccn2)n2nc(C)c(-c3ccccc3)c2n1,143% (inactive)
18,Cc1cc(C)nc(S/C=C/C(=O)c2ccccc2)n1,121% (inactive)
19,Cc1nn2c(NCc3ccccn3)c3c(nc2c1-c1ccccc1)CCC3,120% (inactive)
20,CC(NCCS(=O)(=O)c1ccc(Cl)cc1)c1cccc(Cl)c1 (configuration not stated),106% (inactive)
21,CCCOc1ccc(C(=O)NNC(=S)NC(=O)CC)cc1,139% (inactive)
22,O=C(c1ccc(Cl)c([N+](=O)[O-])c1)N1CCN(c2ccccc2)CC1,102% (inactive)
23,O=C(c1ccc2c(c1)OCO2)N1CCN(c2ccccc2)CC1,98.3% (inactive)

# Assay: AGP1-GFP expression modulators, hit retest, confirmation, cell-based, flow cytometry, S. cerevisiae, cherry picks (AID 2273);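 further: median GFP channel fluorescence over the whole cell population gate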
# Conditions: S. cerevisiae AGP1-GFP strain, 3 h, at 10 µM
row,SMILES,"GFP response, % of DMSO"
1,O=C(Nc1cccnc1)c1ccc(-c2ccc(Cl)cc2)o1,94.1% (inactive)
2,Oc1c(N=Nc2ccccn2)ccc2ccccc12,84.7% (inactive)
3,Cc1cccn2c(=O)c3cc(C(=O)NCCc4ccccc4)c(=N)n(CCCn4ccnc4)c3nc12,98.6% (inactive)
4,Cc1ccc(CS(=O)(=O)c2ncc(Cl)c(C(=O)Nc3nnc(C(C)C)s3)n2)cc1,100% (inactive)
5,Oc1ccc2ccccc2c1N=Nc1nccs1,89.3% (inactive)
6,Oc1c(CN2CCN(c3ccc(F)cc3)CC2)cc(Cl)c2cccnc12,104% (inactive)
7,Oc1ccc(Br)cc1/C=N/Nc1ccccn1,91% (inactive)
8,O=C(/C=C/Sc1ncn[nH]1)c1ccc(Cl)cc1,89.5% (inactive)
9,C/C(=N\Nc1ncnc2sc(C)c(C)c12)c1ccccn1,107% (inactive)
10,CC(=O)Nc1ccc(Nc2cc(C)nc3c(-c4ccc(Cl)cc4)c(C)nn23)cc1,95% (inactive)
11,O=C1C=CC(=O)N1c1ccc(N2CCCCC2)cc1,79.9% (inactive)
12,CCn1c(/C=C/c2ccc([N+](=O)[O-])o2)nc2ccccc2c1=O,131% (inactive)
13,COc1ccc(C(=O)NC(=S)NNC(=O)CCc2ccccc2)cc1,87.7% (inactive)
14,Cc1ccc(-c2noc(CCC(=O)Nc3ccccc3C)n2)cc1,100% (inactive)
15,Nc1c(C(=O)c2cccs2)sc2nsc(SCCN3CCCCC3)c12,107% (inactive)
16,CCCCC(=O)O[C@]1(C(=O)CO)CC[C@H]2[C@@H]3CCC4=CC(=O)CC[C@]4(C)[C@H]3[C@@H](O)C[C@@]21C,99.3% (inactive)
17,Nc1ccccc1SC(C[N+](=O)[O-])c1ccccc1 (configuration not stated),112% (inactive)
18,N/C(=N\OC(=O)c1ccccc1Cl)c1ccc(Cl)cc1,77.2% (inactive)
19,Cc1[nH][nH]c(=O)c1C(c1ccc(-c2ccc(Cl)cc2)o1)c1c(C)[nH][nH]c1=O,103% (inactive)
20,Cc1ccc(/C=C2/C(=O)ON=C2c2ccccc2)o1,88.4% (inactive)

row,SMILES,"GFP response, % of DMSO"
1,C[n+]1ccc(/C=C/c2c[nH]c3ccccc23)cc1,107% (inactive)
2,Cc1cc(O)c(C(=O)/C=C/c2c(F)c(F)c(F)c(F)c2F)c(=O)o1,101% (inactive)
3,Cc1cc(O)ccc1NC(=O)c1ccccc1,102% (inactive)
4,CCOc1ccc(Nc2ccc(C(=O)O)cc2[N+](=O)[O-])cc1,97.8% (inactive)
5,O=C1C=CC(=O)N1c1cccc(-c2ccccc2)c1,104% (inactive)
6,Cc1cccc(C)c1NC(=O)C(Cl)C(=O)c1ccccc1 (configuration not stated),101% (inactive)
7,O=C(NC(=S)NNC(=O)c1cnccn1)c1ccc(F)cc1,92.4% (inactive)
8,CCCc1[nH]nc2c1C(c1ccccc1OC)C(C#N)=C(N)O2 (configuration not stated),102% (inactive)
9,CCCNC(=O)COC(=O)c1ccc(S(=O)(=O)N2CCCC2)cc1,99.8% (inactive)
10,CC(C)(C)C(=O)NC(=S)NNC(=O)c1ccc(-c2ccccc2)cc1,129% (inactive)
11,O=C1Oc2ccccc2C(=O)/C1=C/c1ccccc1O,91% (inactive)
12,O=C(Nc1ccccc1)c1nnsc1S(=O)(=O)c1ccc(Cl)cc1,87.7% (inactive)
13,CCCc1cc(NCc2ccccn2)n2nc(C)c(-c3ccccc3)c2n1,107% (inactive)
14,Cc1cc(C)nc(S/C=C/C(=O)c2ccccc2)n1,107% (inactive)
15,Cc1nn2c(NCc3ccccn3)c3c(nc2c1-c1ccccc1)CCC3,103% (inactive)
16,CC(NCCS(=O)(=O)c1ccc(Cl)cc1)c1cccc(Cl)c1 (configuration not stated),98.2% (inactive)
17,CCCOc1ccc(C(=O)NNC(=S)NC(=O)CC)cc1,130% (inactive)
18,O=C(c1ccc(Cl)c([N+](=O)[O-])c1)N1CCN(c2ccccc2)CC1,97.8% (inactive)
19,O=C(c1ccc2c(c1)OCO2)N1CCN(c2ccccc2)CC1,98% (inactive)
